Results filed as inconclusive are left out. Where a call stands in place of a potency, no number is given. The source made the active and inactive calls. The call rests on the fitted dose curve; in most records, active means well fitted inhibition curve with a large enough effect in the repeat runs; inconclusive means weak or mixed curves; inactive means no such curve, though single readings can be large or run the other way.
What follows are molecules tested against Cytochrome P450 2D6 (Homo sapiens) (UniProt P10635) (assay: Cytochrome P450 Family 2 Subfamily D Member 6 (CYP2D6) small molecule antagonists: luciferase reporter qHTS assay (AID 1671196; further: nearly all actives have a fitted effect of over 50% in size)). Settings: P450-Glo CYP2D6 enzyme assay, luciferin luminescence, 1 h; series mostly up to 115 µM.
From the text: U.S. Tox21 Program National Center for Advancing Translational Sciences [NCATS] U.S. Environmental Protection Agency [EPA] National Institutes of Environmental Health Sciences [NIEHS] National Toxicology Program [NTP] U.S. Food and Drug Administration [FDA] Tox21 Assay Overview: Cytochrome P450 (CYP) enzymes are membrane-bound hemeproteins that play a key role in metabolism of drugs and xenobiotics. Evaluation of the effect of chemicals on CYP isozymes is useful to minimize the adverse drug reactions and toxicities in drug development process. Tox21 chemicals were tested for their effect on CYP enzyme activities by using P450-Glo (TM) screening systems (Promega Corporation, Madison, WI). These systems provide a luminescent method containing proluciferin substrates and are converted to luciferin products by CYP isozymes. The luciferin products formed are detected with a luciferin detection reagent, and the amount of light produced is proportional to CYP activity. P450-Glo (TM) CYP2D6 screening system (Catalog. No. V9890) was used to detect the compounds that interfere in CYP2D6 activity.
Tox21 Assay Protocol Summary: Two ul of enzyme-substrate mix was dispensed into medium binding white/solid 1536-well plates (Greiner Bio-One North America Inc., Monroe, NC) using a BioRaptr Flying Reagent Dispenser (FRD, Beckman Coulter, Brea, CA). […] The assay plates were incubated at room temperature for 10 min. Then 2 ul of NADPH regeneration solution was added to each well of the assay plates using an FRD and incubated at room temperature for 1 h. The reaction was stopped by adding 4 ul of detection reagent using an FRD and after 20 min incubation at room temperature the luminescence signal was measured using a ViewLux plate reader (Perkin Elmer, Shelton, CT). Data were expressed as relative luminescence units.
Potency means the concentration at half of the fitted maximal effect.

Cytochrome P450 2D6 (Homo sapiens), sequence (P10635 whole entry, looked up): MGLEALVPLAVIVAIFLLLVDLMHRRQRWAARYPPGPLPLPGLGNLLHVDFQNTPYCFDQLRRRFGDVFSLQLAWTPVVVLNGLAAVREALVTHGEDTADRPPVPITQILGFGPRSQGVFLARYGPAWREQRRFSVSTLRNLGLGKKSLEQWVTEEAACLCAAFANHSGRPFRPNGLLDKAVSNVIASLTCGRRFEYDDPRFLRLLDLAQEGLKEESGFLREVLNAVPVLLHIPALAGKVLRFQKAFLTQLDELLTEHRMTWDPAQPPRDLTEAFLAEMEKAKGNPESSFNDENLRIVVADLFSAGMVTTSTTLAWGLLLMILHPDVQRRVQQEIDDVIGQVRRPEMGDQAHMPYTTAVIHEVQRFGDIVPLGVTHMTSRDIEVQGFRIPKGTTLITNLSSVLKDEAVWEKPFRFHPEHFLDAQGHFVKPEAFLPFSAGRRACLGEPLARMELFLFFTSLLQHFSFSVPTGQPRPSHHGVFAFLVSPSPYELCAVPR

SMILES	Potency
CN1CCN(C)CC1	inactive
C/C(=C\c1ccc(C(=O)O)cc1)c1ccc2c(c1)C(C)(C)CCC2(C)C	inactive
C=C1CC[C@H]2O[C@]2(C)CC[C@@H]2[C@@H]1CC2(C)C	inactive
Nc1ccc(F)c([N+](=O)[O-])c1	inactive
CCOC(=O)[C@H](O)[C@@H](O)C(=O)OCC	inactive
CC(CC(C)(C)C)CC(C)(C)CC(C)(C)C (stereo not given)	inactive
Nc1ccc(Cl)c([N+](=O)[O-])c1	inactive
Cc1c(Cl)c(=O)oc2cc(O)ccc12	inactive
O=C(Nc1ccccc1)c1cc(Cl)ccc1O	39.9 µM (active)
CCCCCCCCCCCCN1CCCC1=O	inactive
O=C(NCc1ncc(C(F)(F)F)cc1Cl)c1c(Cl)cccc1Cl	2.83 µM (active)
CCOC=C(C(=O)OCC)C(=O)OCC	inactive
c1ccc(C[P+](c2ccccc2)(c2ccccc2)c2ccccc2)cc1	0.252 µM (active)
C=COCCCC	inactive
CCn1c2ccccc2c2ccccc21	inactive
C1CCSC1	inactive
SC1CCCCC1	inactive
[Cl][Eu]([Cl])[Cl]	inactive
CCN(CCC#N)c1ccc(N=Nc2ccc([N+](=O)[O-])cc2)cc1	inactive
CC(C)(c1ccc(Oc2ccc(N)cc2)cc1)c1ccc(Oc2ccc(N)cc2)cc1	inactive

SMILES	Potency
CCC(O)CO (stereo not given)	inactive
NCc1cccc(C2CCN(C(=O)c3ccc(C#Cc4ccccc4F)o3)CC2)c1	20 µM (active)
O=C(Cl)c1ccc(Cl)cc1Cl	inactive
Nc1cc([N+](=O)[O-])ccc1Cl	inactive
CC(=O)Nc1ccc(N=Nc2cc(C)ccc2O)cc1	63.3 µM (active)
Cc1ccc2n[nH]nc2c1	inactive
Cn1ccnc1	inactive
C/C=C/C(=O)OCC(C)C	inactive
CCc1c(C)cc(N)c(CC)c1N	4.48 µM (active)
CCCCCCCCCCCCCCCCCCNC(=O)OC1CCN(C(=O)OC[C@H](COC(=O)N(Cc2cccc[n+]2CC)C(=O)c2ccccc2OC)OC)CC1	27.5 µM (active)
O=[N+]([O-])c1ccc(O)c2ncccc12	inactive
N#CCCOCCC#N	inactive
O=C(CCN1CCC(c2ccccc2)C1)c1ccc2c(c1)OCCO2 (stereo not given)	2.19 µM (active)
CN(C)CCOc1ccc(/C(=C(/CCCl)c2ccccc2)c2ccccc2)cc1	52.8 µM (active)
O=c1cc[nH]cc1	inactive
O=C1OCc2ccccc21	inactive
Brc1cc(Br)cc(Br)c1	inactive
Clc1nc(C(Cl)(Cl)Cl)c(Cl)c(Cl)c1Cl	31.7 µM (active)
Nc1c(Br)cc([N+](=O)[O-])cc1Br	inactive
COc1c(Br)cc(Br)c(C)c1Br	inactive
